PubChem BioAssay (EPA / NIEHS)
Results filed as inconclusive are left out. Active and inactive are the calls of the source. How the source made its calls: active means hit-call score of the fitted dose curve at least 0.9, where 1 is the maximum; inconclusive means response in the unintended direction; inactive means score below 0.9.

Legend:
[1] = NVS_GPCR_bNPY_NonSelective: NovaScreen (NVS) G Protein-Coupled Receptor Assay for bovine Neuropeptide Y (NPY) Receptor, Non-selective Binding (AID 2283245)
How it was run: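 Displacement of radioligand from bovine hippocampal membrane receptors, read by filtration and scintillation counting after 1 hour. Concentration-response to a top of 50 uM followed a 25 uM duplicate primary screen. Loss of signal versus DMSO.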

[2] = test system: bovine Histamine 1 Receptor (H1), gene 281231; assay: NVS_GPCR_bH1: NovaScreen (NVS) G Protein-Coupled Receptor Assay for bovine Histamine 1 Receptor (H1) (AID 2283246)
How it was run: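 Hits from a 25 uM duplicate primary screen were retested in concentration series (top 50 uM); binding measured as scintillation-counted displacement of radioligand from bovine cerebellar membranes after 1 h, normalised to DMSO.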

[3] = biological target: guinea pig Leukotriene D4 Receptor (LTD4), CYSLTR1 (gene 100135514) (UniProt Q2NNR5); assay: NVS_GPCR_gLTD4: NovaScreen (NVS) G Protein-Coupled Receptor Assay for guinea pig Leukotriene D4 Receptor (LTD4) (AID 2283248)
Chain of guinea pig Leukotriene D4 Receptor (LTD4), CYSLTR1 (gene 100135514) (Q2NNR5 whole entry, looked up): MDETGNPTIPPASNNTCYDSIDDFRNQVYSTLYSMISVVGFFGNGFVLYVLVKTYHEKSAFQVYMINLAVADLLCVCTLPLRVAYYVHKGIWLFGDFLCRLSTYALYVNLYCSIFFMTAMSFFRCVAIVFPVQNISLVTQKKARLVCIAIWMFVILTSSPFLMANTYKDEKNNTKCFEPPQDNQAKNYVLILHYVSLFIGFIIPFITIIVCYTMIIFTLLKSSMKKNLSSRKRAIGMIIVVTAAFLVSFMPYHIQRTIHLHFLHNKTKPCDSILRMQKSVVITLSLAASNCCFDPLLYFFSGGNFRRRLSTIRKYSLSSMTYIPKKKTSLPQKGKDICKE
How it was run: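 Guinea pig lung membrane preparation; bound radioligand measured by filter scintillation after 1 h, loss of signal versus DMSO marking displacement. Compounds tested at 25 uM in duplicate, hits retested to max 50 uM.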

[4] = biological target: sheep Cyclooxygenase-1 (Cox1), PTGS1 (gene 443551) (UniProt P05979); assay: NVS_ENZ_oCOX1: NovaScreen (NVS) Enzymatic Assay for sheep Cyclooxygenase-1 (Cox1) (AID 2283239);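 further: actives reduce cyclooxygenase activity so potencies are for inhibitors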
Chain of sheep Cyclooxygenase-1 (Cox1), PTGS1 (gene 443551) (P05979 whole entry, looked up): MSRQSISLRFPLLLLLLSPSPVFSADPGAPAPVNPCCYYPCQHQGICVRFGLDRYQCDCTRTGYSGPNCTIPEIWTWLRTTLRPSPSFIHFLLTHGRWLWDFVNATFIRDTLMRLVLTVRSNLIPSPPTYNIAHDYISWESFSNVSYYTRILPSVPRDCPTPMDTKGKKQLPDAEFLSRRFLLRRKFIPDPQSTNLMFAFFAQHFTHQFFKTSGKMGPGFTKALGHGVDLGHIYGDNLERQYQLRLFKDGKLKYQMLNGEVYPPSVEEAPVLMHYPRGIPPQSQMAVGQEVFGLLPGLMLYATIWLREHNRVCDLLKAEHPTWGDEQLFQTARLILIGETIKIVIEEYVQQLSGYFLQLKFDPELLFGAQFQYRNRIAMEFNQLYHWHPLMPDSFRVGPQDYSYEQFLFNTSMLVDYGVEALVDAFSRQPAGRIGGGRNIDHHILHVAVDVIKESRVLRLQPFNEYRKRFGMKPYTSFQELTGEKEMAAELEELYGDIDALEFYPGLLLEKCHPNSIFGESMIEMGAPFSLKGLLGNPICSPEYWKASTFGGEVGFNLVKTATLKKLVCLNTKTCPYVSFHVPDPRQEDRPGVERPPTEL
How it was run: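 Colorimetric enzyme readout using sheep seminal-vesicle cyclooxygenase-1, measured 0.66 h post-dosing. Single-concentration duplicates at 25 uM first, then concentration series for actives, with DMSO as baseline and plate controls.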

[5] = test system: guinea pig Leukotriene B4 Receptor (LTB4), gene 100379538; assay: NVS_GPCR_gLTB4: NovaScreen (NVS) G Protein-Coupled Receptor Assay for guinea pig Leukotriene B4 Receptor (LTB4) (AID 2283247)
How it was run: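 Membranes from guinea pig spleen incubated 2 h with radioligand and compound; bound counts measured by filtration and scintillation. Screened first at 25 uM in duplicate, then actives titrated to a 50 uM top concentration relative to DMSO.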

[6] = biological target: Adenosine receptor A1 (Bos taurus) (UniProt P28190); assay: NVS_GPCR_bAdoR_NonSelective: NovaScreen (NVS) G Protein-Coupled Receptor Assay for bovine Adenosine Receptor (AdoR), Non-selective Binding (AID 2283244)
Chain of Adenosine receptor A1 (Bos taurus) (P28190 whole entry, looked up): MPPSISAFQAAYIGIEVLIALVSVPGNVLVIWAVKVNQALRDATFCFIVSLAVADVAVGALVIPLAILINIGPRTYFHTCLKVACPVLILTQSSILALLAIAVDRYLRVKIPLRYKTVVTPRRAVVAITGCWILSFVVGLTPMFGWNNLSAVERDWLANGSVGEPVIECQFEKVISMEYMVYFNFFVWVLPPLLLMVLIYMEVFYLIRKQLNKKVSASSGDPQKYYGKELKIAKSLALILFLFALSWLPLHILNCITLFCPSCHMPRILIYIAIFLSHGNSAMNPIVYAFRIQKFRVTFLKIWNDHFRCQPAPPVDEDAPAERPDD
How it was run: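 Cell-free binding with membranes from bovine striatum: radioligand displaced by test chemical, read after 1 h by filtration and scintillation. Single-point 25 uM duplicate primary, 50 uM top concentration in follow-up curves, DMSO baseline.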

[7] = test system: bovine Angiotensin II Receptor Type 2 (AT2), gene 407157; assay: NVS_GPCR_bAT2: NovaScreen (NVS) G Protein-Coupled Receptor Assay for bovine Angiotensin II Receptor Type 2 (AT2) (AID 2283240)
How it was run: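 Radioligand displacement on bovine cerebellar membranes, 1 hour incubation, filter-based scintillation counting; loss of signal vs DMSO. Duplicate single-point screen at 25 uM, then concentration-response to 50 uM maximum.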

[8] = biological target: rat Catechol-O-Methyl Transferase (COMT), Comt (gene 24267) (UniProt P22734); assay: NVS_ENZ_rCOMT: NovaScreen (NVS) Enzymatic Assay for rat Catechol-O-Methyl Transferase (COMT) (AID 2283235)
Chain of rat Catechol-O-Methyl Transferase (COMT), Comt (gene 24267) (P22734 whole entry, looked up): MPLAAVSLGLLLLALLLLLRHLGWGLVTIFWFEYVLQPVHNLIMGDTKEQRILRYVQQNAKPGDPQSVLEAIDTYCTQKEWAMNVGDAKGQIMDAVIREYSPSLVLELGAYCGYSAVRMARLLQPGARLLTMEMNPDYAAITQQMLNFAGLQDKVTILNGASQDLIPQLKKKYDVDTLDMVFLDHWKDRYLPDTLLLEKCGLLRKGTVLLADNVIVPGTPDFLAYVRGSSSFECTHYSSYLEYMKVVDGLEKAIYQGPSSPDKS
Method: NVS_ENZ_rCOMT is a biochemical, single-readout assay that uses extracted gene-proteins from Rat dorsal striatum in a tissue-based cell-free assay. Measurements were taken 0 hour after chemical dosing in a 96-well plate.NVS_ENZ_rCOMT is one of one assay component(s) measured or calculated from the NVS_ENZ_rCOMT assay. It is designed to make measurements of enzyme activity, a form of enzyme reporter, as detected with absorbance signals by HPLC and Spectrophotometry technology.Data from the assay component NVS_ENZ_rCOMT was analyzed into 1 assay endpoint. This assay endpoint, NVS_ENZ_rCOMT, was analyzed in the positive analysis fitting direction relative to DMSO as the negative control and baseline of activity. Using a type of enzyme reporter, loss-of-signal activity can be used to understand changes in the enzymatic activity as they relate to the gene Comt. Furthermore, this assay endpoint can be referred to as a primary readout, because this assay has produced multiple assay endpoints where this one serves a enzymatic activity function. To generalize the intended target to other relatable targets, this assay endpoint is annotated to the methyltransferase intended target family, where the subfamily is o-methyltransferase.
Binding assays used specific radioligands (tritiated, iodinated) with non-radioactive competitive displacement ligands in agonist or antagonist protocols (as indicated) and various reference compounds and inhibitors to titrate specific binding to receptors and transporters. Most enzyme assays (CYPs, kinases, phosphatases, proteases, HDACs) used recombinant protein and specific substrates (fluorescence mostly, some colorimetric and radioactive) and inhibitors, followed by a biochemical separation of substrate and product. All assays for the biochemical HTS were initially run in duplicate at a single concentration (10 uM for CYP450 assays and 25 uM for all others). […]

[9] = biological target: bovine Dopamine Receptor (DR), Non-selective Binding, DRD1 (gene 281125) (UniProt Q95136); assay: NVS_GPCR_bDR_NonSelective: NovaScreen (NVS) G Protein-Coupled Receptor Assay for bovine Dopamine Receptor (DR), Non-selective Binding (AID 2283241)
Chain of bovine Dopamine Receptor (DR), Non-selective Binding, DRD1 (gene 281125) (Q95136 whole entry, looked up): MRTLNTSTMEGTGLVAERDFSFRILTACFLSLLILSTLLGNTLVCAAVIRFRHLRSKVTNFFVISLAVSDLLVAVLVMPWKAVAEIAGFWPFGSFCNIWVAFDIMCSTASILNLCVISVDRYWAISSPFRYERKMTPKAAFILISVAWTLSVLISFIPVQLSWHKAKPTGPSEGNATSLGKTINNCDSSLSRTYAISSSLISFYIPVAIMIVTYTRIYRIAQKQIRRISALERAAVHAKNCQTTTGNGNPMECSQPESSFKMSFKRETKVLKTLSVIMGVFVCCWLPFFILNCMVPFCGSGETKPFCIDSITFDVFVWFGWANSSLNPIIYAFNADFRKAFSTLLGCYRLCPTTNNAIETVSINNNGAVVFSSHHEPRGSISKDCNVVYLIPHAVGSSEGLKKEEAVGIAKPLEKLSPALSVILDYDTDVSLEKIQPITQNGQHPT
How it was run: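 Filter-based radioligand binding with bovine striatal membrane, incubated 1 h; DMSO as negative baseline. Initial duplicate single-point test at 25 uM preceded concentration series for actives.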

[10] = biological target: rat Constitutive Nitric Oxide Synthase (CNOS), Nos1 (gene 24598) (UniProt P29476); assay: NVS_ENZ_rCNOS: NovaScreen (NVS) Enzymatic Assay for rat Constitutive Nitric Oxide Synthase (CNOS) (AID 2283236)
Chain of rat Constitutive Nitric Oxide Synthase (CNOS), Nos1 (gene 24598) (P29476 whole entry, looked up): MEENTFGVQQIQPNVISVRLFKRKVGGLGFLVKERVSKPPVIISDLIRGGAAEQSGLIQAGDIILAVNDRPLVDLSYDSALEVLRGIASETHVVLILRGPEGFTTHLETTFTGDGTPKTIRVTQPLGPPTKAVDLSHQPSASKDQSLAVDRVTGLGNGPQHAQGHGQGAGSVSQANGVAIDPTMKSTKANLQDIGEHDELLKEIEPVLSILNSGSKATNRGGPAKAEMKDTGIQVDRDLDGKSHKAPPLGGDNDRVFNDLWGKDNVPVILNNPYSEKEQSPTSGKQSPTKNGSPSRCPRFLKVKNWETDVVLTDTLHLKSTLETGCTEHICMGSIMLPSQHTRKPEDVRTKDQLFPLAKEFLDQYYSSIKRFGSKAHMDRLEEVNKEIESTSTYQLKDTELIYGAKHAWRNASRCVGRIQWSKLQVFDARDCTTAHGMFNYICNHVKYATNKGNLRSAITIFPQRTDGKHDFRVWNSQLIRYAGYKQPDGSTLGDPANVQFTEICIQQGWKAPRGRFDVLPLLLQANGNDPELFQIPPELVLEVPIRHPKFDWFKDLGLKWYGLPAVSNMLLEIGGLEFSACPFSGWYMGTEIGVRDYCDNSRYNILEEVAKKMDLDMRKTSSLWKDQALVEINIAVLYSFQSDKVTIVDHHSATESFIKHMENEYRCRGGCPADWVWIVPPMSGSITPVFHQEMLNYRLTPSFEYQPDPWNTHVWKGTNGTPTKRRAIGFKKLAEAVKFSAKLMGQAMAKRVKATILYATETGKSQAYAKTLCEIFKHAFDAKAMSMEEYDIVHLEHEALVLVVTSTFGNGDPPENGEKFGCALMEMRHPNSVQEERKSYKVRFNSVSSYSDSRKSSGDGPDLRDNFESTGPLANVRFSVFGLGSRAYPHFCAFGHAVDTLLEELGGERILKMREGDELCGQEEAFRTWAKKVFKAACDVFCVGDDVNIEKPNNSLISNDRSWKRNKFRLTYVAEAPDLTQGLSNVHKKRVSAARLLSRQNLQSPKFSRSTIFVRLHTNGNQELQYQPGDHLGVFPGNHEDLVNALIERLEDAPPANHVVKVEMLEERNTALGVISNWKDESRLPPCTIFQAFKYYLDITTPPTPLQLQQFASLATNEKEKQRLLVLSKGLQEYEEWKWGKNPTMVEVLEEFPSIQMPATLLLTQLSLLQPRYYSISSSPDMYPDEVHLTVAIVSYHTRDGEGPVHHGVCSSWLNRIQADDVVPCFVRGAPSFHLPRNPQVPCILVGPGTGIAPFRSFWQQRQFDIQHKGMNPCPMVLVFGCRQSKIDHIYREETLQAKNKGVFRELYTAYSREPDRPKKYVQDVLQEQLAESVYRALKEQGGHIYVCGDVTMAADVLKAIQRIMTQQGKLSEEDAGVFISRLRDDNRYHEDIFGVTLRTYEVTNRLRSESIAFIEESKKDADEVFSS
How it was run: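 Single […] uM duplicate screen, then concentration series to 50 uM for chemicals meeting threshold. Rat brain membrane-derived CNOS activity detected radiometrically by filtration and scintillation counting, 1 h after compound addition; DMSO as baseline.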

Compound: CCOC(=O)O[C@H](C)OC(=O)c1ccc2c(c1)cc(C(=O)NC1CCN(C(C)C)CC1)n2Cc1cc(-c2ccc(Cl)s2)on1
- AC50 [1]: 23.6 µM (active)

Compound: Cc1ccc2oc(CN(Cc3ccccc3)C(=O)Nc3c(F)cc(F)cc3F)c(-c3ccc(Cl)cc3)c2c1
- outcome [2]: inactive

Compound: CCN(Cc1cccnc1)C(=O)c1cccc(Cl)c1[C@]1(C)C(=O)N(Cc2ccc(OC)cc2OC)c2ccc(Cl)cc21
- outcome [1]: inactive
- AC50 [3]: 9.32 µM (active)

Compound: CC[C@H](NC(=O)c1cc(F)ccc1NS(=O)(=O)c1cccc2cccnc12)c1ccccc1
- outcome [4]: inactive
- AC50 [5]: 0.206 µM (active)
- outcome [3]: inactive

Compound: CC(C)(C)c1cc(/C=C2\SC(N)=NC2=O)cc(C(C)(C)C)c1O
- outcome [4]: inactive
- outcome [6]: inactive
- outcome [2]: inactive

Compound: CCCCCCCCCCCC[N+](C)(C)C
- outcome [1]: inactive

Compound: CN(C[C@@H](CC[N+]12CCC(C3CCCCC3)(CC1)CC2)c1ccc(Cl)c(Cl)c1)C(=O)c1cc(C(F)(F)F)cc(C(F)(F)F)c1
- AC50 [7]: 36.7 µM (active)
- AC50 [5]: 0.166 µM (active)

Compound: CC(C)(O)c1ccc(CNC(=O)c2cccnc2Oc2ccc3nonc3c2)cc1
- AC50 [5]: 0.646 µM (active)

Compound: O=C1O[C@H]([C@@H](O)CO)C(O)=C1O
- AC50 [8]: 11.5 µM (active)

Compound: Cc1occc1C(=O)Nc1ccc(C(=O)N2CCC(F)(F)/C(=C\C(=O)N3CCC(N4CCCCC4)CC3)c3ccccc32)cc1
- AC50 [7]: 3.76 µM (active)

Compound: O=C(O)Cc1cc(I)c(Oc2ccc(O)c(I)c2)c(I)c1
- AC50 [5]: 0.623 µM (active)

Compound: CO[C@H]1/C=C/O[C@@]2(C)Oc3c(C)c(O)c4c(O)c(c(/C=N/N5CCN(C)CC5)c(O)c4c3C2=O)NC(=O)/C(C)=C\C=C\[C@H](C)[C@H](O)[C@@H](C)[C@@H](O)[C@@H](C)[C@H](OC(C)=O)[C@@H]1C
- AC50 [4]: 3.36 µM (active)

Compound: O=CCCCC=O
- outcome [2]: inactive

Compound: CN(C)C(=O)C1(N2CCCCC2)CCN(CC[C@@]2(c3ccc(Cl)c(Cl)c3)CN(C(=O)c3ccccc3)CCO2)CC1
- AC50 [9]: 4.5 µM (active)
- AC50 [1]: 15.1 µM (active)

Compound: CCCCCCCCOC(=O)c1cc(O)c(O)c(O)c1
- AC50 [8]: 2.54 µM (active)
- outcome [4]: inactive

Compound: CCCCOC(=O)c1ccc(O)cc1
- outcome [10]: inactive

Compound: CN(C)c1ccc(C(=C2C=CC(=[N+](C)C)C=C2)c2ccc(N(C)C)cc2)cc1
- AC50 [6]: 13.6 µM (active)
- AC50 [1]: 11.2 µM (active)

Compound: CCCCCCCCCC(=O)O
- outcome [6]: inactive
- outcome [5]: inactive

Compound: O=c1c(-c2ccc(O)cc2)coc2cc(O)cc(O)c12
- outcome [4]: inactive
- AC50 [6]: 18.9 µM (active)

Compound: CC(C)(C)c1csc(-c2cc3cc(OCc4ccccc4CC(=O)O)ccc3o2)n1
- AC50 [3]: 0.0125 µM (active)

Compound: CCCCCc1ccc(N)cc1
- AC50 [4]: 7.04 µM (active)

Compound: COc1ccc2cc(S(=O)(=O)N[C@H](CC(=O)N[C@H](Cc3ccc(CN4[C@H](C)CCC[C@@H]4C)cc3)C(=O)N(C)C(C)C)c3ccc4c(c3)OCO4)ccc2c1
- AC50 [7]: 37.5 µM (active)
- AC50 [1]: 10.7 µM (active)

Compound: NCc1cccc(C2CCN(C(=O)c3ccc(C#Cc4ccccc4F)o3)CC2)c1
- AC50 [1]: 25 µM (active)

Compound: CCN(CC)C(=O)c1cc(S(=O)(=O)Cc2ccccc2)c(N2CCC(c3ccccc3)CC2)cc1N(CC)CCN(C)C
- outcome [10]: inactive
- AC50 [9]: 6.88 µM (active)
- outcome [6]: inactive
- outcome [1]: inactive

Compound: Cc1cc(F)ccc1-c1cc(N2CC[C@@H](O)[C@H]2CO)ncc1N(C)C(=O)C(C)(C)c1cc(C(F)(F)F)cc(C(F)(F)F)c1
- outcome [3]: inactive

Compound: O=C1c2ccccc2C(=O)N1CCc1noc(-c2ccc(CN3CCCCCC3)s2)n1
- outcome [4]: inactive
- outcome [7]: inactive
- AC50 [9]: 14.6 µM (active)
- AC50 [2]: 12.1 µM (active)

Compound: CC1(C)NC(=O)N(c2ccc([N+](=O)[O-])c(C(F)(F)F)c2)C1=O
- AC50 [6]: 9.79 µM (active)

Compound: Cc1c2ccccc2c(C)c2c1ccc1ccccc12
- AC50 [4]: 43.3 µM (active)

Compound: O=C(O)Cn1c(=O)n(Cc2ccc(Br)cc2F)c(=O)c2ccc(Cl)cc21
- outcome [7]: inactive

Compound: CCCOC(=O)c1cc(O)c(O)c(O)c1
- AC50 [8]: 0.454 µM (active)
- AC50 [4]: 12 µM (active)
- outcome [5]: inactive

Compound: Cc1oc2c(NC(=O)c3c(Cl)cccc3Cl)cccc2c1C(C)(C)O
- AC50 [2]: 25 µM (active)

Compound: COc1cccc([C@H](O)C2CCN(CCc3ccc(F)cc3)CC2)c1OC
- AC50 [9]: 5.96 µM (active)
- AC50 [2]: 5.41 µM (active)

Compound: Oc1ccc2ccccc2c1
- AC50 [4]: 5.35 µM (active)

Compound: CCCCCCCCCCCO
- outcome [1]: inactive

Compound: CC/C(=C(/CC)c1ccc(O)cc1)c1ccc(O)cc1
- outcome [4]: inactive
- AC50 [3]: 5.08 µM (active)

Compound: O=c1[nH]sc2ccccc12
- AC50 [3]: 3.31 µM (active)

Compound: COc1cc(C(=O)NC2CCN(C)CC2)ccc1Nc1ncc2c(n1)N(C1CCCC1)CC(F)(F)C(=O)N2C
- AC50 [7]: 14 µM (active)
- AC50 [9]: 11.2 µM (active)
